# Tested on: gramicidin D channels in DC22:1PC lipid vesicles (bilayer-modifying potency)
# Assay: initial Tl+ fluorescence quench rate relative to no-drug control (NormRate, gramicidin monomer-dimer shift) (ratio (fold of control)); higher = stronger bilayer-modifying effect (equilibrium shifted toward conducting dimers), active = 1.5 or more
# Conditions: 10 µM; lipid concentration 50 µM; temperature: 25 °C
# Description: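 Stopped-flow fluorescence quench assay: ANTS-loaded DC22:1PC large unilamellar vesicles doped with gramicidin D (1:2000), 50 µM lipid, equilibrated 10 min with 10 µM drug (0.1% DMSO), mixed with Tl+ quench buffer at 25°C. Initial quench rate (Tl+ influx) was fitted with a modified stretched exponential and normalised to the no-drug control rate (NormRate); duplicates from two independent LUV preparations (triplicates for 7 drugs).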
row,SMILES,initial Tl+ fluorescence quench rate
1,CCCn1c(CNc2ccccc2O)nc2ccccc21,1.05 (inactive)
2,CCCCOC(=O)Nc1cc2nc(C3CCCCC3)[nH]c2cc1N1CCCC1,1.33 (inactive)
3,O=C1Nc2ccc(Br)cc2[C@]12NCCc1c2[nH]c2ccccc12,3.74 (active)
4,O=C(Nc1nnc(-c2ccc(Cl)s2)o1)c1ccc(Cl)s1,1.27 (inactive)
5,Cn1ncc2c(N3CCOCC3)nc(NCCc3c[nH]c4ccccc34)nc21,3.03 (active)
6,O=C(Nc1nc(-c2ccccn2)cs1)[C@H]1C[C@@H]1c1ccccc1F,1.41 (inactive)
7,CCN(CC)CCCCCCNc1cc(OC)cc2c(C)ccnc12,1.45 (inactive)
8,CCOC(=O)c1noc(N)c1-c1ccccc1,1.03 (inactive)
9,O=C(NCCN1CCCC1)c1cc(NCCCCN2CCC(F)(F)CC2)nc2ccc(Cl)cc12,1.92 (active)
10,O=C(COc1cccc(F)c1)Nc1nc(-c2ccccn2)cs1,1.16 (inactive)
11,CC(C)[C@@H](Oc1cccc2ccccc12)C(=O)O,1.1 (inactive)
12,COc1cc(C2=NCCN2)ccc1-c1cn(-c2cccc(C3=NCCN3)c2)nn1,1.01 (inactive)
13,CCn1cnc2c(Nc3cc(F)cc(F)c3)nc(C#N)nc21,1.21 (inactive)
14,CCc1ccccc1-n1c(C)cn2c3c(=O)n([C@@H](C(=O)OC)C(C)C)c(=O)n(C)c3nc12,1.2 (inactive)
15,C[C@@H](C(=O)N1CCCC1)N1CCN(S(=O)(=O)c2ccc(C(C)(C)C)cc2)CC1,1.15 (inactive)
16,O=C(c1cc2ccccc2o1)N1CCN(Cc2ccc3c(c2)OCO3)CC1,1.08 (inactive)
17,C[C@@H](Oc1cccc(Cl)c1)C(=O)Nc1ccc2oc(-c3ccncc3)nc2c1,1.72 (active)
18,CC(=O)Oc1ccccc1C(=O)Nc1ncc([N+](=O)[O-])s1,1.05 (inactive)
19,COc1cccn2c(C(=O)N3CCCCC3)c(C(F)(F)F)nc12,1.08 (inactive)
20,Nc1ncnc2c1ncn2C[C@@H](O)[C@@H](O)C(=O)O,1.05 (inactive)

row,SMILES,initial Tl+ fluorescence quench rate
1,Cc1cc(O)nc(-n2nc(C)cc2C)n1,1.04 (inactive)
2,[H]/N=C(\N)c1ccc(-n2cc(-c3cc(/C(N)=N/[H])ccc3OC)nn2)cc1,1.05 (inactive)
3,CC1(C)Cc2c(c(N3CCOCC3)nc3snc(Br)c23)CO1,1.26 (inactive)
4,NCC[C@H](O)C(=O)N[C@@H]1C[C@H](N)[C@@H](O[C@H]2O[C@H](CN)[C@@H](O)[C@H](O)[C@H]2O)[C@H](O)[C@@H]1O[C@H]1O[C@H](CO)[C@@H](O)[C@H](N)[C@H]1O,1.02 (inactive)
5,C[C@@H]1[C@H](O)[C@@H](C)/C=C/C=C/C=C/C=C/C=C/C=C/C=C/[C@H](O[C@@H]2O[C@H](C)[C@@H](O)[C@H](N)[C@@H]2O)C[C@@H]2O[C@](O)(C[C@@H](O)C[C@@H](O)[C@H](O)CC[C@@H](O)C[C@@H](O)CC(=O)O[C@H]1C)C[C@H](O)[C@H]2C(=O)O,1.03 (inactive)
6,c1ccc2c(c1)CN(CC1CC1)CC1(CCN(Cc3c[nH]c4cnccc34)CC1)O2,1.06 (inactive)
7,COc1ccc(Nc2ccccc2NC(=O)c2ccc(O)nc2)cc1,1.03 (inactive)
8,CC[C@H](NC(=O)c1ccccc1NC(=O)c1ccc(C)cc1)C(=O)OC,1.32 (inactive)
9,CCOc1ccc(OCC(=O)Nc2cc(C)cc(C)c2)cc1,1.45 (inactive)
10,CC(=O)Nc1ccc(-c2noc(C[C@@H]3CCCN(Cc4cccc(F)c4C)C3)n2)cc1,1.29 (inactive)
11,COc1cc(NC(=O)Cc2nn(C)c(=O)c3ccccc23)ccc1Cl,1.11 (inactive)
12,O=C(Nc1ccccc1-c1nc2c(C(=O)O)cccc2o1)c1ccccc1,1.34 (inactive)
13,CN(C)CCNC(=O)N1CCCN(c2ncnc3cc(-c4ccccc4)sc23)CC1,1.11 (inactive)
14,COC(=O)c1cccc2oc(-c3cccc(OC)c3NC(=O)c3cc(-c4ccccc4)on3)nc12,1.76 (active)
15,C[C@@]1(COc2ccc(N3CCC(Oc4ccc(OC(F)(F)F)cc4)CC3)cc2)Cn2cc([N+](=O)[O-])nc2O1,1.1 (inactive)
16,O=C(NCCc1c[nH]c2ccccc12)c1cc2ccccc2oc1=O,1.95 (active)
17,CCCCc1ccc(C(=O)Nc2nccc3ccccc23)nc1,1.33 (inactive)
18,O=C(Cn1ccnc1[N+](=O)[O-])NCc1ccccc1,1.01 (inactive)
19,O=C(c1[nH]nc2c1CCCC2)N1CCN(Cc2ccc3c(c2)OCO3)CC1,1.03 (inactive)
20,Cc1cccc(-c2nc(Nc3ccncn3)c3sccc3n2)n1,1.81 (active)
